PubChem BioAssay AID1159580 (chemical genetic matrix, 2015)
The whole screen tested about 5,500 compounds, of which about 2,000 (36%) were called active. Inconclusive results (about 18%) are left out. Rule as the data show it: active = normalized growth mostly below about 0.91 (no sharp cut-off); inconclusive = no clear call, values can overlap the other calls; inactive = mostly above about 0.92. The list shows a part of the results.

Experiment: chemical genetic growth profiling, strain panel (AID 1159580);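 also: tested at 20 µM; growth read once vehicle control cultures reached saturation at 30 °C; 1 = growth at the plate median or of vehicle wells; lower values mean less growth of the strain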
Settings: growth OD

Measured: normalized growth

CC1CC[C@@]2(OC1)O[C@H]1CC3C4CC[C@@H]5C[C@@H](O)CC[C@]5(C)C4CC[C@]3(C)[C@H]1[C@@H]2C (some centres not stated)
inactive: S. cerevisiae deletion strains, locus YJR066W, strain TOR1, stronger effect = lower value 0.937 | S. cerevisiae deletion strains, locus YJR075W, strain HOC1, stronger effect = lower value 1.03 | S. cerevisiae deletion strains, locus YKL009W, strain mrt4, stronger effect = lower value 0.988 | S. cerevisiae deletion strains, locus YKL068W, stronger effect = lower value 0.985 | S. cerevisiae deletion strains, locus YKL085W, strain MDH1 (second series), stronger effect = lower value 0.969 | S. cerevisiae deletion strains, locus YKL085W, strain MDH1, stronger effect = lower value 0.969 | S. cerevisiae deletion strains, locus YKL160W, strain elf1, stronger effect = lower value 1.02 | S. cerevisiae deletion strains, locus YKL190W, strain CNB1, stronger effect = lower value 1.03 | S. cerevisiae deletion strains, locus YKR001C, strain vps1, stronger effect = lower value 1.01 | S. cerevisiae deletion strains, locus YKR026C, strain gcn3, stronger effect = lower value 1.03 | S. cerevisiae deletion strains, locus YLL026W, stronger effect = lower value 1.02 | S. cerevisiae deletion strains, locus YLL041C, strain sdh2, stronger effect = lower value 1.02 | S. cerevisiae deletion strains, locus YLR027C, strain aat2, stronger effect = lower value 1.05 | S. cerevisiae deletion strains, locus YLR039C, strain RIC1, stronger effect = lower value 1.09 | S. cerevisiae deletion strains, locus YLR058C, strain SHM2, stronger effect = lower value 1.04 | S. cerevisiae deletion strains, locus YLR102C, strain apc9, stronger effect = lower value 1.01 | S. cerevisiae deletion strains, locus YLR113W, strain HOG1, stronger effect = lower value 0.996 | S. cerevisiae deletion strains, locus YLR221C, strain rsa3, stronger effect = lower value 1.03 | S. cerevisiae deletion strains, locus YLR258W, strain gsy2, stronger effect = lower value 1.03 | S. cerevisiae deletion strains, locus YLR262C, strain YPT6 (second series), stronger effect = lower value 0.987 | S. cerevisiae deletion strains, locus YLR268W, strain sec22, stronger effect = lower value 1.02 | S. cerevisiae deletion strains, locus YLR320W, strain mms22, stronger effect = lower value 1.04 | S. cerevisiae deletion strains, locus YLR330W, strain CHS5, stronger effect = lower value 1.02 | S. cerevisiae deletion strains, locus YLR342W, strain FKS1 (second series), stronger effect = lower value 1.03 | S. cerevisiae deletion strains, locus YLR342W, strain FKS1, stronger effect = lower value 1.03 | S. cerevisiae deletion strains, locus YLR370C, strain arc18, stronger effect = lower value 1.02 | S. cerevisiae deletion strains, locus YLR371W, strain rom2, stronger effect = lower value 1.01 | S. cerevisiae deletion strains, locus YLR384C, strain iki3, stronger effect = lower value 1.01 | S. cerevisiae deletion strains, locus YLR418C, strain cdc73, stronger effect = lower value 1.04 | S. cerevisiae deletion strains, locus YML016C, strain PPZ1, stronger effect = lower value 1.02 | S. cerevisiae deletion strains, locus YML032C, strain rad52, stronger effect = lower value 1.01 | S. cerevisiae deletion strains, locus YML120C, strain ndi1, stronger effect = lower value 1.04 | S. cerevisiae deletion strains, locus YML124C, strain tub3, stronger effect = lower value 0.998 | S. cerevisiae deletion strains, locus YMR058W, strain fet3, stronger effect = lower value 1.02 | S. cerevisiae deletion strains, locus YMR078C, strain ctf18, stronger effect = lower value 0.998 | S. cerevisiae deletion strains, locus YMR125W, strain sto1, stronger effect = lower value 1.04 | S. cerevisiae deletion strains, locus YMR129W, stronger effect = lower value 1.01 | S. cerevisiae deletion strains, locus YMR205C, strain PFK2, stronger effect = lower value 1.02 | S. cerevisiae deletion strains, locus YMR223W, strain ubp8, stronger effect = lower value 1 | S. cerevisiae deletion strains, locus YMR231W, strain pep5, stronger effect = lower value 1.02 | S. cerevisiae deletion strains, locus YMR307W, strain GAS1, stronger effect = lower value 1.21 | S. cerevisiae deletion strains, locus YNL067W, strain RPL9B, stronger effect = lower value 1.03 | S. cerevisiae deletion strains, locus YNL071W, strain lat1, stronger effect = lower value 1.04 | S. cerevisiae deletion strains, locus YNL183C, strain NPR1, stronger effect = lower value 0.941 | S. cerevisiae deletion strains, locus YNL209W, strain ssb2, stronger effect = lower value 1.01 | S. cerevisiae deletion strains, locus YNL233W, strain BNI4, stronger effect = lower value 1.07 | S. cerevisiae deletion strains, locus YNL248C, strain rpa49, stronger effect = lower value 1.02 | S. cerevisiae deletion strains, locus YNL250W, strain rad50, stronger effect = lower value 1.05 | S. cerevisiae deletion strains, locus YNL271C, strain bni1, stronger effect = lower value 1 | S. cerevisiae deletion strains, locus YNL298W, strain CLA4, stronger effect = lower value 1.05 | S. cerevisiae deletion strains, locus YNL307C, strain MCK1, stronger effect = lower value 1 | S. cerevisiae deletion strains, locus YNL322C, strain KRE1 (second series), stronger effect = lower value 1.05 | S. cerevisiae deletion strains, locus YNL322C, strain KRE1, stronger effect = lower value 1.02 | S. cerevisiae deletion strains, locus YNR049C, strain mso1, stronger effect = lower value 1.02 | S. cerevisiae deletion strains, locus YNR052C, strain pop2, stronger effect = lower value 0.995 | S. cerevisiae deletion strains, locus YOL012C, strain htz1 1.12 | S. cerevisiae deletion strains, locus YOL147C, strain pex11, stronger effect = lower value 1.03 | S. cerevisiae deletion strains, locus YOR001W, strain rrp6, stronger effect = lower value 1.05 | S. cerevisiae deletion strains, locus YOR061W, strain CKA2, stronger effect = lower value 1.02 | S. cerevisiae deletion strains, locus YOR069W, strain VPS5, stronger effect = lower value 1.02 | S. cerevisiae deletion strains, locus YOR070C, strain gyp1, stronger effect = lower value 1.01 | S. cerevisiae deletion strains, locus YOR080W, strain dia2, stronger effect = lower value 1.02 | S. cerevisiae deletion strains, locus YOR083W, strain WHI5, stronger effect = lower value 1.02 | S. cerevisiae deletion strains, locus YOR106W, strain vam3, stronger effect = lower value 1.04 | S. cerevisiae deletion strains, locus YOR136W, strain idh2, stronger effect = lower value 1.01 | S. cerevisiae deletion strains, locus YOR144C, strain elg1, stronger effect = lower value 1 | S. cerevisiae deletion strains, locus YOR184W, strain ser1, stronger effect = lower value 1 | S. cerevisiae deletion strains, locus YOR231W, strain MKK1, stronger effect = lower value 0.99 | S. cerevisiae deletion strains, locus YOR265W, strain rbl2, stronger effect = lower value 1.01 | S. cerevisiae deletion strains, locus YOR270C, strain vph1, stronger effect = lower value 1.14 | S. cerevisiae deletion strains, locus YOR290C, strain snf2, stronger effect = lower value 1.1 | S. cerevisiae deletion strains, locus YOR316C, strain cot1, stronger effect = lower value 0.992 | S. cerevisiae deletion strains, locus YPL051W, strain arl3, stronger effect = lower value 1.02 | S. cerevisiae deletion strains, locus YPL078C, strain atp4, stronger effect = lower value 1.05 | S. cerevisiae deletion strains, locus YPL106C, strain sse1, stronger effect = lower value 1.02 | S. cerevisiae deletion strains, locus YPL240C, strain hsp82, stronger effect = lower value 1.02 | S. cerevisiae deletion strains, locus YPL241C, strain CIN2, stronger effect = lower value 1.03 | S. cerevisiae deletion strains, locus YPL256C, strain CLN2, stronger effect = lower value 0.984 | S. cerevisiae deletion strains, locus YPR119W, strain clb2, stronger effect = lower value 1.01 | S. cerevisiae deletion strains, locus YPR141C, strain kar3, stronger effect = lower value 1 | S. cerevisiae deletion strains, locus YPR163C, strain tif3, stronger effect = lower value 1.01 | S. cerevisiae deletion strains, locus YPR167C, strain met16, stronger effect = lower value 1.02 | S. cerevisiae deletion strains, strain wtn01, stronger effect = lower value 1.01 | S. cerevisiae strains, strain wild type, stronger effect = lower value 1.05
active: S. cerevisiae deletion strains, locus YKR091W, strain srl3, stronger effect = lower value 1.11 [resistant] | S. cerevisiae deletion strains, locus YLL001W, strain dnm1, stronger effect = lower value 1.18 [resistant] | S. cerevisiae deletion strains, locus YLR357W, strain rsc2, stronger effect = lower value 1.45 [resistant]
